Bioassay records from PubChem.
Pol kappa inh: qHTS for Inhibitors of Polymerase Kappa. purified Pol kappa, fluorescent DNA synthesis assay, 10 min. DNA polymerase kappa (Homo sapiens), Q9UBT6. Potency, µM (titrated, usually from 107 µM), without a hit: at the top dose activity, negative = inhibition, hits mostly inhibitors. 400,000 compounds, 0.53% hits; further: on the % scale 0 is the no-effect control and ±100 the full control effect
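10 nM Pol kappa was preincubated with compounds for 15 min at room temperature. Reaction started with 50 nM (final) substrate. Fluorescence read kinetically at 0 and 10 min.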
APEX1 inh: qHTS Assay for Inhibitors of the Human Apurinic/apyrimidinic Endonuclease 1 (APE1); DNA repair nuclease/redox regulator APEX1 (Homo sapiens), P27695; 350,000 compounds, 0.35% hits; Potency, µM (doses to about 65.8 µM), without a hit: top-dose activity change, negative = inhibition, actives largely listed as inhibitors; recombinant APE1, TAMRA/BHQ-2 abasic DNA cleavage fluorescence;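 further: plate controls were vehicle for no effect and reference inhibitor for full effect; nearly all actives have a fitted effect of over 55% in size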
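Measures dequenching upon AP-site incision of a 5'-TAMRA/3'-BHQ-2 THF-containing duplex, 50 nM; human APE1 0.75 nM after 15 min room-temperature exposure to compound; kinetic three-point read at one-minute spacing.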
POLH inh: qHTS for Inhibitors of Polymerase Eta; AID 588591, 2011; Potency, µM (top dose mostly 114 µM), inactives show at the highest dose activity change, negative = inhibition, most hits filed as inhibitors; recombinant Pol eta, fluorescent DNA replication assay; 390,000 compounds, 1.2% hits; DNA polymerase eta (Homo sapiens), Q9Y253; further: on the % scale 0 is the no-effect control and ±100 the full control effect
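Pol eta at 10 nM preincubated with compounds 15 min at room temperature; reaction started with fluorescent substrate (50 nM final) and read kinetically at 0 and 10 min.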
POLB inh: qHTS Assay for Inhibitors of DNA Polymerase Beta | 340,000 compounds, 1.3% hits | Pol beta primer extension/strand displacement, fluorescence kinetic | Potency, µM (series often up to 114 µM), for the others: at the highest dose activity change, negative = inhibition, hits mostly inhibitors | AID 485314, 2010 | P06746; further: on the % scale 0 is the no-effect control and ±100 the full control effect
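Homogeneous kinetic assay of primer extension and strand displacement by 10 nM Pol beta, preincubated 15 min at room temperature with compound before 50 nM substrate (final) was added. Read at 0 and 10 min; four-parameter Hill fit.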
POLI inh: qHTS for Inhibitors of Polymerase Iota; DNA polymerase iota (Homo sapiens), Q9UNA4; Pol iota fluorescent replication assay, 10 min; Potency, µM (top dose mostly 115 µM), inactives show at the top dose activity, negative = inhibition, most hits filed as inhibitors; 390,000 compounds, 1% hits; AID 588590, 2011
Target sequence (Q9UNA4 whole entry, looked up): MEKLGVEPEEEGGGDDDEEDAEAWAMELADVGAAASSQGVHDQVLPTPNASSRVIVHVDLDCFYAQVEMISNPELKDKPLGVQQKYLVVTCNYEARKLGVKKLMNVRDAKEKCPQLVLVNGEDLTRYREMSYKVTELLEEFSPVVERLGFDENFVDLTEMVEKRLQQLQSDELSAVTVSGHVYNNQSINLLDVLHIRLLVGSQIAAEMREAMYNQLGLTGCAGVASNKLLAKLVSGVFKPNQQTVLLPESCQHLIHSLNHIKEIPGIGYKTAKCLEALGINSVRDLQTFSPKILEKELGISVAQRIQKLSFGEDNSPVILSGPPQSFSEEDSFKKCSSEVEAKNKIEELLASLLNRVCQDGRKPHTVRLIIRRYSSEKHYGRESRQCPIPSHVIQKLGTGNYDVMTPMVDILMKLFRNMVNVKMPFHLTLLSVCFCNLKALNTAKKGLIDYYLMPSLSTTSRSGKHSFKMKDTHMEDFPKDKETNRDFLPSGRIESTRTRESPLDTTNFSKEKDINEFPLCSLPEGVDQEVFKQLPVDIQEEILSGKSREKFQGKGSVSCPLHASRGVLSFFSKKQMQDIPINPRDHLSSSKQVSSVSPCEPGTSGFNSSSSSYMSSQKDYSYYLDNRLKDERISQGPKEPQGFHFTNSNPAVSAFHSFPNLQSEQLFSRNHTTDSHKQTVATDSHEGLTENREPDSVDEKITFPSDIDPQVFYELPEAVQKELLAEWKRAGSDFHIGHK
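Pol iota at 10 nM preincubated 15 min with compounds at room temperature; reaction started with fluorescent substrate, 50 nM final. Fluorescence read kinetically at 0 and 10 min; buffer-only wells as negative control.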
L3MBTL1 block: qHTS Assay for the Inhibitors of L3MBTL1; Lethal(3)malignant brain tumor-like protein 1 (Homo sapiens), Q9Y468; Potency, µM (highest dose often 57.1 µM), for inactives: at the highest dose activity, negative = inhibition, usual class: inhibitors; 230,000 compounds, 0.66% hits; AlphaScreen L3MBTL1–H3K9me1 peptide binding; further: on the % scale 0 is the no-effect control and ±100 the full control effect; nearly all actives have a fitted effect of over 60% in size
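AlphaScreen proximity signal between nickel-chelate acceptor and streptavidin donor beads (final 10 ug/mL) reports binding of 50 nM L3MBTL1 to 75 nM biotin-H3 K9me1 peptide; complex incubated with compounds 30 min at room temperature; cefsulodin titration as control.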
* hit, by the source's call; [ ] = remark or other dose. In the library only some 2.5% were active in any assay of this set; here they are far more common. The call rests on the fitted dose curve; in most records, active means well fitted curve in the direction sought with a large enough effect; inconclusive means small, poorly fitted or top-dose-only effect, or another doubt; inactive means no such curve, though single readings can be large; an effect the other way counts as inactive or inconclusive. Potency means the concentration at half of the fitted maximal effect.

How did CSc1nc(NCc2ccco2)c2c3c(sc2n1)CN(C)CC3 do in these assays?
APEX1 inh: -6.0%; POLB inh: 39.8µM*; L3MBTL1 block: 6.7%

Results for CC(C)CCn1c(N2CCc3ccccc3C2)nc2c1c(=O)[nH]c(=O)n2C ?
Pol kappa inh: -13.7%; APEX1 inh: -2.4%; POLH inh: -12.7%; POLB inh: -1.0%; POLI inh: -2.5%

What do the screens show for `CC(NC(=O)c1ccco1)C(=O)N1CCN(c2cccc(C(F)(F)F)c2)CC1` (stereo not drawn)?
Pol kappa inh: 6.7%; APEX1 inh: 3.6%; POLH inh: -7.6%; POLI inh: 62.1%; L3MBTL1 block: 41.7%

Results for COc1cc(/C=C2/C(=O)N(c3ccc([N+](=O)[O-])cc3)N=C2N2CCOCC2)ccc1O ?
Pol kappa inh: -8.5%; APEX1 inh: 0.9%; POLH inh: inconclusive; POLB inh: -9.7%; POLI inh: 0.891µM*; L3MBTL1 block: -9.8%

What do the screens show for `Cn1c(SCC(=O)c2ccc(O)c(O)c2)nnc1-c1cccs1`?
Pol kappa inh: 79.4µM*; APEX1 inh: inconclusive; POLH inh: 22.4µM*; POLB inh: 3.55µM*; POLI inh: 28.2µM*; L3MBTL1 block: -83.3%

Results for CCC(Sc1ncc(S(=O)(=O)c2ccc(C)cc2)c(=O)[nH]1)C(=O)Nc1cc(C)ccc1C (stereo not drawn) ?
Pol kappa inh: -4.5%; POLH inh: -5.4%; POLB inh: 25.1µM*; POLI inh: inconclusive

What do the screens show for `O=c1c2c3c(sc2nc2n1CCCCC2)CCC3`?
Pol kappa inh: 6.0%; APEX1 inh: -0.4%; POLH inh: -12.2%; POLB inh: 31.6µM*; POLI inh: 11.0%

Results for COc1ccc2c3c(cccc13)N(C)N=C2C ?
Pol kappa inh: -27.4%; APEX1 inh: -7.6%; POLH inh: inconclusive; POLB inh: 1.4%; POLI inh: 3.16µM*; L3MBTL1 block: 0.7%

How did O=C(Cc1ccc(S(=O)(=O)N2CCCC2)s1)Nc1nc2c(s1)CCCC2 do in these assays?
Pol kappa inh: -26.6%; APEX1 inh: inconclusive; POLH inh: 17.8µM*; POLB inh: inconclusive; POLI inh: inconclusive; L3MBTL1 block: -24.9%

Results for CC1=C(C(=O)Nc2ccccc2)C(c2ccc(Cl)cc2)n2c(s/c(=C/c3cccc(OCC(=O)O)c3)c2=O)=N1 (stereo not drawn) ?
Pol kappa inh: -12.6%; APEX1 inh: 8.3%; POLH inh: 56.2µM*; POLB inh: 79.4µM*; POLI inh: inconclusive; L3MBTL1 block: inconclusive

What do the screens show for `CN(C)Cc1ccccc1-c1nc(NC2CCNCC2)c2ccccc2n1`?
Pol kappa inh: 14.1µM*; APEX1 inh: inconclusive

What do the screens show for `N#Cc1cccc(C(=O)Nc2ccc(S(=O)(=O)Nc3nccs3)cc2)c1`?
Pol kappa inh: -13.1%; APEX1 inh: -4.0%; POLH inh: -1.2%; POLI inh: -19.6%; L3MBTL1 block: 5.4%

Results for CCOc1ccccc1CNC(=O)CSc1n[nH]c(-c2ccccc2)n1 ?
Pol kappa inh: -3.3%[60.1 µM]; POLH inh: -9.6%; POLB inh: -0.4%; POLI inh: 3.7%

Results for CSCCC(NC(=O)C1CCCC1)c1nnc2ccccn12 (stereo not drawn) ?
Pol kappa inh: 6.3%; APEX1 inh: 38.6%; POLH inh: -10.1%; POLB inh: 10.6%; POLI inh: 70.0%

How did Cc1csc(NC(=O)c2cccn2C)n1 do in these assays?
Pol kappa inh: -5.8%; APEX1 inh: -2.9%; POLH inh: -5.7%; POLB inh: 35.1%; POLI inh: 19.1%; L3MBTL1 block: -6.3%

How did O=C(C[C@@H]1C/C=C\C[C@H](NC(=O)OCC2c3ccccc3-c3ccccc32)C(=O)OC[C@H]2CCCN2C1=O)NCCO do in these assays?
Pol kappa inh: -27.1%; APEX1 inh: 10.6µM*; POLH inh: -5.0%; POLI inh: -5.6%; L3MBTL1 block: -3.3%
